A selection: hits, their analogues and other compounds. The true share with any hit is near 0.74%.
Efa HMGR inh – inhibitors of E. faecalis class II HMGR, primary screen, biochemical, Enterococcus faecalis; HMG-CoA reductase (Enterococcus faecalis, mvaE); purified E. faecalis HMGR, NADPH absorbance 340 nm kinetic; inhibition, % at 10 µM; 190,000 tested, 0.41% active; AID 1066, 2008;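 active = inhibition above a set limit, the median over all tested compounds plus 3 SD, cut at about 9.5% in these data; inconclusive = no clear call, values can overlap the other calls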;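 also: enzyme runs in reverse so mevalonate oxidation gives rising NADPH absorbance; 0% = complete reaction with DMSO and 100% = background rate lacking mevalonate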
Furin inh – human furin inhibitors, primary screen, biochemical, fluorescence intensity | P09958 | purified furin, fluorogenic substrate cleavage | inhibition, % at 20 µM or 30 µM | 220,000 tested, 0.061% active; in the data active = inhibition above about 25%
TbHK1 inh – Trypanosoma brucei hexokinase 1 inhibitors, primary screen, biochemical, G6PDH-coupled NADH absorbance, MLSCN library. hexokinase 1 [Trypanosoma brucei]. recombinant TbHK1, G6PDH-coupled NADH A340. inhibition, % at 10 µM. 220,000 tested, 0.11% active;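 active = inhibition of 50% or more in the single-dose primary screen; inactive = inhibition below 50%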
DTT redox prof – compounds producing H2O2 with reducing agent – biochemical, NIH compound library profiling, artefact control for MLSCN library redox annotation, primary screen. activation, % at 10 µM. 200,000 tested, 0.03% active. AID 878, 2007. DTT-dependent redox cycling H2O2, phenol red/HRP absorbance; 100% = 100 µM peroxide control, 0% = buffer;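 active = activation of at least 50% relative to the plate's high and low controls in the primary single-dose screen; inactive = activation below 50%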;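 also: compound incubated with DTT at 0.8 mM final as the reducing agent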
pCIP destab – p/CIP-EGFP fusion destabilizers, primary screen, fluorescence, F442A cells; 16 h; decrease of EGFP signal, % at 10 µM; 290,000 tested, 0.01% active;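 active = EGFP signal decrease of at least 30% at 10 µM or well 3 SD below plate mean, unless failing retest; inactive = the rest, including hits failing retest or dose response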
p97 inhibitor – inhibitors of human p97 ATPase, primary screen, biochemical; Transitional endoplasmic reticulum ATPase (Homo sapiens), P55072; AID 1481, 2009; recombinant p97 ATPase, Kinase-Glo ATP luminescence, 3 h; 220,000 tested, 0.42% active; inhibition, % at 8 µM; in the data active = inhibition above about 15%;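 also: 0% = DMSO vehicle and 100% = wells lacking enzyme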
G6PDH ctr – Leuconostoc G6PDH inhibition, confirmation, counter-screen for TbHK1 inhibitor project, biochemical, DPI cherry-picked compounds, single concentration. 210 tested, 7% active. shares compounds with TbHK1 inh. purified G6PDH, NADH absorbance, 1 h. inhibition, % at 10 µM;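 active = at least 50% inhibition in the glucose-6-phosphate dehydrogenase coupled counterscreen; inconclusive = no clear call, values can overlap the other calls; inactive = inhibition below 50%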
TbHK1 rescreen – TbHK1 inhibitor retest, confirmation, biochemical, DPI cherry-picked primary actives | shares compounds with TbHK1 inh | recombinant TbHK1, G6PDH-coupled NADH A340 absorbance | inhibition, % at 10 µM | 210 tested, 10% active;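 active = inhibition of at least 50% in both of the two screening runs; inconclusive = at least 50% in one run, below 50% in the other; inactive = inhibition below 50% in both runs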;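 also: 0% and 100% set by the maximum and minimum signal control wells on each plate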
Numbers without * were called inactive; u = inconclusive; x = not tested or not shown.

SMILES | Efa HMGR inh | Furin inh | TbHK1 inh | DTT redox prof | pCIP destab | p97 inhibitor | G6PDH ctr | TbHK1 rescreen
COc1ccc(CC/C(=N\O)C2(O)CCCCC2)cc1 | -0.9 | 11.4 | 73.7* | 1.8 | -2.2 | 3.7 | -4.0 | 3.6
COc1cccc(C2=NOC(C(=O)Nc3cc(OC)c(OC)c(OC)c3)C2)c1 (stereo not drawn) | -0.1 | 0.9 | 64.8* | 1.3 | -14.4 | -2.9 | -8.2 | -1.8
O=c1nc2c(O)cccn2c2c1c(=O)[nH]c1ccccc12 | -1.6 | -29.4 | 55.6* | 0.2 | -5.0 | 12.4 | 44.7 | 69.5*
CCC(CC)c1nn2c(N)c(/C=C3\C=Nc4ccccc43)c(=O)nc2s1 | x | -27.7 | -12.4 | x | -9.8 | 1.2 | x | x
O=C(Nc1ccc2c(c1)OCCO2)C1CCN(S(=O)(=O)c2cccs2)CC1 | 0.0 | -15.8 | -5.2 | 0.1 | -5.1 | -2.1 | x | x
Cn1c(=O)[nH]c(=O)c2c1nc(N1CCCCC1)n2CCOc1ccccc1 | -0.4 | -5.7 | 55.2* | 0.4 | -5.8 | -8.2 | 4.2 | 2.1
COc1ccc(CCCC(=O)N/N=C/c2cccc(OC)c2O)cc1C | -3.4 | -8.9 | 63.4* | -0.5 | -11.7 | 1.4 | -9.2 | 6.0
Cc1cc(SCC(=O)Nc2ccc(O)cc2)n2ncc(-c3ccccc3)c2n1 | x | -19.5 | -16.3 | x | -20.8 | 5.5 | x | x
O=C(COc1ccc(Br)cc1)N1CCNC1=O | x | x | x | x | 1.0 | x | x | x
CCCCCCn1c(N2CCN(c3cccc(Cl)c3)CC2)nc2c1c(=O)[nH]c(=O)n2C | -4.6 | 2.5 | 59.4* | 0.7 | -6.5 | 1.2 | -49.7 | 14.0
O=S(=O)(Cc1ccccc1Cl)CC(O)COc1ccccc1Cl (stereo not drawn) | -5.2 | -12.1 | 52.5* | -4.9 | -7.1 | -4.1 | 12.9 | 12.2
COC(=O)c1c(N2C(=O)Nc3ccccc3N2O)sc2c1CCCC2 | -2.8 | -19.2 | -10.6 | -0.2 | 4.2 | 8.6 | x | x
O=C(Nc1ccc2c(c1)OCO2)C1CCCN(S(=O)(=O)c2cccs2)C1 (stereo not drawn) | -0.1 | -3.7 | 54.9* | -1.6 | -3.6 | -1.1 | 2.2 | -5.1
O=C(Nc1ccc2c(c1)OCCO2)C1CCCN(S(=O)(=O)c2cccs2)C1 (stereo not drawn) | -0.2 | -2.4 | 57.8* | -1.4 | -4.3 | -6.6 | -0.5 | -3.0
CC1(C(=O)CSc2n[nH]c(-c3ccccc3Cl)n2)CCC(=O)O1 (stereo not drawn) | -1.3 | -7.6 | 66.8* | 0.0 | 3.3 | 6.5 | -11.2 | -1.8
Cc1nc2nc(-c3ccccc3)cc(=O)n2[nH]1 | -2.9 | 1.8 | 55.2* | 0.2 | -4.7 | -7.7 | -3.1 | 1.2
COCCNC(=O)CN(Cc1ccc2c(c1)OCO2)C(=O)CCC(=O)Nc1nccs1 | -4.2 | -7.4 | 53.5* | -0.2 | 8.0 | 0.6 | -13.1 | -0.6
CCN1/C(=C/C=C/c2oc3ccc4ccccc4c3[n+]2CC)Oc2ccc3ccccc3c21 | -4.6 | -5.2 | 99.6* | 0.6 | -667.3 | 3.7 | 131.9* | 84.6*
CCC(C)Sc1nc2c(c(=O)[nH]c(=O)n2C)n1C (stereo not drawn) | -3.1 | -11.2 | 50.0* | 1.4 | -6.9 | 3.9 | -0.3 | 8.4
O=S(=O)(/C=C/c1ccccc1)N1CCOCC1 | x | x | x | x | -0.5 | x | x | x
COc1ccc2nc(N3C(=O)/C(=C/c4ccc(Cl)cc4)NC3=S)sc2c1 | -8.9 | 4.6 | 50.1* | 0.2 | -2.0 | -0.7 | -107.6 | -23.0
O=c1[nH]c2ccccc2c2nc3ccccn3c12 | 1.6 | -19.7 | 2.1 | -2.4 | 6.3 | 4.2 | x | x
C/C(=N/NC(=O)CNS(=O)(=O)c1ccccc1)c1ccc(Br)cc1 | x | x | x | x | 2.4 | x | x | x
O=C(CCC(=O)Nc1ccc(Oc2ccccc2)cc1)NCCO | -1.9 | -1.3 | 50.3* | 11.4 | -3.8 | 0.0 | -9.8 | 1.6
COc1ccc(C2SCC(=O)N2CCc2ccc(OC)c(OC)c2)cc1 (stereo not drawn) | -2.3 | -11.3 | 4.2 | 0.4 | -23.7 | -6.0 | x | x
SMILES | Efa HMGR inh | Furin inh | TbHK1 inh | DTT redox prof | pCIP destab | p97 inhibitor | G6PDH ctr | TbHK1 rescreen
CCOc1ccc(NC(N)=O)cc1 | -3.5 | -11.2 | 60.5* | 1.9 | -12.5 | 4.0 | -0.6 | 4.4
CC(Oc1ccc2c(-c3ccccc3)cc(=O)oc2c1)C(=O)NCC(O)c1ccccc1 (stereo not drawn) | x | x | x | x | -2.5 | x | x | x
CCC1(C)Cc2c(C#N)c(N)sc(=S)c2CO1 (stereo not drawn) | 1.7 | 2.0 | 82.7* | 1.5 | -14.8 | 2.1 | 72.5* | u
CC(C)CC1NC(=O)N(Cc2nc3ccccc3s2)C1=O (stereo not drawn) | x | -9.7 | -4.4 | x | 1.5 | 3.8 | x | x
O=C(O)c1ccccc1SCC(=O)N1CCCCC1 | -6.5 | -20.9 | 1.0 | 1.7 | -1.1 | 3.8 | x | x
CC(C)(C)OC(=O)N1CCCN(C(=O)Nc2ccc(C(F)(F)F)cc2)CC1 | x | -24.5 | 37.8 | x | 4.1 | -4.8 | x | x
COc1ccc(S(=O)(=O)Nc2nc3c(s2)C(=O)CC(C)(C)C3)cc1 | x | x | x | x | -14.3 | x | x | x
Cc1cccc(C(=O)NC(=S)NNC(=O)c2cccs2)c1 | -1.9 | -12.6 | -19.2 | -0.1 | -8.6 | 0.7 | x | x
O=C(NCc1ccco1)c1ccc(Cl)cc1[N+](=O)[O-] | x | x | x | x | 1.8 | x | x | x
c1cc(-c2nnc(-c3ccncc3)o2)ccn1 | -7.7 | 2.7 | 74.4* | 19.7 | -5.6 | -3.8 | -7.0 | -7.3
O=C(Cc1ccc([N+](=O)[O-])cc1)Nc1ccc2c(c1)CCC2 | x | x | x | x | -19.1 | x | x | x
O=[N+]([O-])/C(C(Cl)=C(Cl)Cl)=C(/Sc1ccccc1)N1CCCCC1 | x | -5.8 | -16.6 | x | -4.7 | 8.6 | x | x
N=c1c(S(=O)(=O)c2ccc(F)cc2)cc2c(=O)n3ccccc3nc2n1CC1CCCO1 (stereo not drawn) | x | x | x | x | -4.8 | x | x | x
COc1ccc(C(=O)Nc2cc(Cl)ccc2C(=O)O)cc1 | -2.5 | -20.4 | 53.3* | -0.6 | -2.4 | 7.1 | -20.2 | 65.1*
COCCN(CC(=O)NCc1ccc2c(c1)OCO2)C(=O)CCC(=O)Nc1nccs1 | -5.6 | -17.0 | 0.0 | 0.1 | 2.6 | -4.7 | x | x
COC(=O)c1ccccc1NC(=O)CCS(=O)(=O)c1ccc(Br)cc1 | -3.8 | -17.5 | 62.4* | -1.2 | -6.1 | -2.0 | -6.2 | 67.2*
Cc1cccc(C(=O)NC(=S)NNC(=O)c2ccc(Cl)cc2)c1 | -0.7 | -16.0 | 62.1* | 0.1 | -11.6 | 4.9 | -44.4 | -38.7

High-throughput results (PubChem BioAssay)
